GBA mod = modulators of human glucocerebrosidase | purified enzyme, resorufin glucoside fluorescence (screen aimed at inhibitors), 20 min | 48,000 compounds, 1.1% hits | Potency, µM | P04062; in the data active = potency below about 15 µM; inconclusive = mostly about 16 µM to 33 µM;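 also: the screen sought inhibitors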
Target sequence (P04062 whole entry, looked up): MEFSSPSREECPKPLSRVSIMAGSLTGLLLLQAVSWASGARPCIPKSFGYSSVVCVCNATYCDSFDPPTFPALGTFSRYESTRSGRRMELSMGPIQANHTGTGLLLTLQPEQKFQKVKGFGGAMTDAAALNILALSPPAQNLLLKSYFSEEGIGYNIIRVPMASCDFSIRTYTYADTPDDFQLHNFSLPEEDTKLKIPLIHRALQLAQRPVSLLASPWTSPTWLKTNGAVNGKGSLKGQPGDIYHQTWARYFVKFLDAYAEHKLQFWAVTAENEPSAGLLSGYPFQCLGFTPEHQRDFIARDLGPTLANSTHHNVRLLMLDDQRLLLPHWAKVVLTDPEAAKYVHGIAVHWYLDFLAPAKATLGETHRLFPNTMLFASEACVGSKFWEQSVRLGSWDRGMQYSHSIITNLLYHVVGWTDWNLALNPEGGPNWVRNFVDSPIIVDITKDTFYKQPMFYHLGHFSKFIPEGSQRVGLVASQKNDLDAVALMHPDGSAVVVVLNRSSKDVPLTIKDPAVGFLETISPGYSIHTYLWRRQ
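Wild-type enzyme at 0.2 nM final in 50mM citric acid/KH2PO4, 10mM sodium taurocholate, 0.01% tween-20, pH 5.9, with resorufin beta-D-glucopyranoside at 30 uM final. Compounds titrated, 20 min at RT, red fluorescence read; AC50 from titration.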
PK Bst = modulators of Bacillus stearothermophilus pyruvate kinase. purified pyruvate kinase, luminescence ATP production; ribose 5-phosphate activator present at AC10. Potency, µM. 51,000 compounds, 1.2% hits. AID 361; in the data active = potency below about 11 µM; inconclusive = mostly about 12 µM to 25 µM;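 the screen sought inhibitors and activators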;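 also: scaled between full activation by ribose 5 phosphate and full inhibition by luteolin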
Luciferase inh = inhibitors of firefly luciferase; P08659; purified firefly luciferase, luminescence, 8 min; Potency, µM (series often up to 57.1 µM), inactives show at the highest dose activity change, negative = inhibition, hits mostly inhibitors; 72,000 compounds, 2.2% hits; AID 411; active = well fitted inhibition curve with a large enough effect; inconclusive = small, poorly fitted or top-dose-only effect; also: % is scaled to controls: 0 for no effect and ±100 for the full control effect; nearly all actives have a fitted effect of over 40% in size
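Firefly luciferase (PKLight detection mix) with 10 uM ATP in pH 7.2 imidazole buffer (KCl, MgCl2, Tween 20, BSA). Compounds tested across a concentration series (qHTS). Luminescence read after 8 min at ambient temperature.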
* hit, by the source's call; i = inactive; u = inconclusive; x = not tested or not shown; [ ] = dose if it differs, or a comment. Most compounds without a hit are left out; they make up all but 3.2% or so of the library. Potency is read from the fitted curve at half-maximal effect.

SMILES	GBA mod	PK Bst	Luciferase inh
CCN1CCN(/C=N/c2nc3c(s2)CCCC3)CC1	>76.9	u	12.6µM*
C=CCn1c(C(C)NC(=O)C(C)(C)C)nc2ccccc21 (stereo not given)	>76.9	>57	1.5%
Cc1cc(NC(=O)c2ccc3c(c2)OCCO3)no1	x	3*	2µM*
COC(=O)c1ccc(NC(=O)CSc2nnc(C)n2-c2ccccc2)cc1	>76.9	>57	-1.5%
CN(C)Cc1ccccc1-c1cncnc1Nc1ccc(F)cc1	x	x	2.1%[2.29 µM]
Cc1cc(Cl)cc(Cl)c1OCC(=O)NCc1ccco1	x	x	0.6%
CC(C)CNS(=O)(=O)c1ccc(CCC(=O)Nc2ccc3c(c2)OCO3)cc1	>76.9	>57	-0.2%
O=c1c(-c2cccc(F)c2)nc2cncnc2n1Cc1ccccc1	x	x	0.7%[11.4 µM]
COC(=O)c1sccc1NC(=O)c1csc(C)c1	12.8*	x	2.5%
CC(C)c1ccc2c(c1)CC[C@@H]1[C@@](C)(CN)CCC[C@@]21C	x	x	1.0%[11.4 µM]
COc1ccc(N(CC(=O)NC2CCCC2)C(=O)Cn2nnc(-c3ccc(C)cc3)n2)cc1OC	9.37*	>57	1.0%
O=S(=O)(c1cccc(C(F)(F)F)c1)N(CCCN1CCOCC1)Cc1cccs1	10.9*	>57	1.0%
CCNc1ncc2nc(-c3ccc(F)cc3)c(=O)n(-c3ccc(OC)cc3)c2n1	x	x	1.8%[11.4 µM]
N#Cc1ccc(CN2CCCC3(CCN(C(=O)c4cc(C(F)(F)F)cc(C(F)(F)F)c4)CC3)C2)cc1	x	x	3.0%[11.4 µM]
Cc1ccc2nc(-c3ccc4c(c3)OCCO4)cc(C(=O)O)c2c1	>76.9	u	12.6µM*
CCCCCNC(=O)c1ccc2c(=O)n(CC3CCCO3)c(=O)[nH]c2c1 (stereo not given)	11*	>57	0.4%
CN(C)c1ncc2nc(-c3cc(F)cc(F)c3)c(=O)n(C)c2n1	x	x	-3.3%[11.4 µM]
CCCCNc1ncnc2c1cnn2-c1ccc(Cl)cc1	x	x	10µM*
O=C(Nc1cccc(Cl)c1N1CCCC1)c1cc2ccccc2o1	>76.9	x	-0.3%
COc1ccc(OC)c(-n2cnc3cc(C(=O)O)ccc32)c1	>76.9	>57	0.2%
N#C/C(C(N)=O)=c1/ccc2c(c1)N1C3=C(CCCC3)CC3CCCCC31N=2 (stereo not given)	u	x	15.8µM*
COc1cccc2sc(N3CCN(c4nc5ccccc5s4)CC3)nc12	>76.9	>57	1.3%
O=C(/C=C/Nc1ccc(F)c(Cl)c1)c1ccco1	>76.9	i	15.8µM*
O=c1c(-c2ccc(Cl)cc2)nc2cnc(N3CCOCC3)nc2n1C1CC1	x	x	-1.1%[11.4 µM]
COC(=O)[C@@H]1O[C@@H](SCCN)[C@@H](O)[C@H](O)[C@H]1O	x	x	4.2%[11.4 µM]
SMILES	GBA mod	PK Bst	Luciferase inh
N=C(N)c1ccc(/C=C\c2ccc(C(=N)N)cc2)cc1	x	x	2.1%[11.4 µM]
O=C(CSc1nnnn1-c1ccccc1)NC(=O)Nc1ccc2c(c1)OCCO2	>76.9	x	15.8µM*
Cc1cccc(Nc2cc(Cl)nc(SCC(=O)O)n2)c1C	x	x	0.7%[11.4 µM]
O=c1[nH]c2ccccc2c2ccccc12	x	x	0.0%
COc1ccc(/C=N/n2c(N)nc3ccccc32)cc1OC	>76.9	8.38*	6.31µM*
CS(=O)(=O)Nc1cccc(-c2nccc(NCc3cccs3)n2)c1	x	x	-0.9%[2.29 µM]
COc1ccc(C(=O)N2CCC3(CCCN(Cc4nccs4)C3)CC2)cc1	x	x	-0.5%[11.4 µM]
COc1nc(-c2ccccc2)ccc1-c1noc(-c2ccccc2)n1	>76.9	x	u
CN1CCC[C@@H]1c1cccnc1.O=C(O)c1ccccc1O.O=C([OH2+])c1ccccc1O.O=C([OH2+])c1ccccc1O.[Mn]	x	x	1.2%[11.4 µM]
COC(=O)c1sc2ccccc2c1N	x	x	-7.9%
COc1ccc(-c2csc(NCc3ccco3)n2)cc1C	x	x	7.94µM*
CCOC(=O)c1ccc(NC(=O)c2ccc(CN3CCOCC3)cc2)cc1	x	>57	-6.1%
Cc1ccc(-c2nnc(SCc3ccccc3F)o2)cc1	>76.9	i	20µM*
Nc1ncnc2nc[nH]c12.Nc1ncnc2nc[nH]c12.[Cl][Pt]([Cl])([Cl])[Cl]	x	x	-4.4%[11.4 µM]
N#Cc1cccc(NC(=O)N2CC[C@@]3(CCCNC3)C2)c1	x	x	-1.1%[11.4 µM]
CC(=O)c1cc2c(cc1NC(=O)c1cc(C)nn1-c1ccccc1)OCO2	x	x	0.5%
O=C(Nc1ccc(OC(F)(F)F)cc1)c1cnc2n(c1=O)CCS2	x	x	-4.2%
COc1ccc(NC(=O)N2CCn3c2nc2ccccc23)cc1	>76.9	5.63*	-3.6%
CCOC(=O)N/N=C1/C[C@@H](O)[C@@H](O)[C@@H]2[C@@H]3C(=O)N(Cc4ccccc4)C(=O)[C@H]3CC[C@@H]12	x	x	-0.5%[11.4 µM]
CN(C)S(=O)(=O)c1ccc2c(c1)/C(=C/c1cc3c([nH]1)CCCC3)C(=O)N2	x	x	25.1µM*
Cc1cc(Cc2cc(C)c(N)cc2N)c(N)cc1N	x	x	0.9%[11.4 µM]
O=c1cc(O)cc(/C=C\c2ccc(O)c(O)c2)o1	x	x	-22.3%
Cc1csc(NC(=O)c2cc3c(s2)CCC3)n1	x	u	2.51µM*
CCNc1ncc2nc(-c3cn(C)c4ccccc34)c(=O)n(CCC#N)c2n1	x	x	0.3%[11.4 µM]
COc1cccc(Cn2c(=O)c(-c3ccc(F)cc3)nc3cnc(OC)nc32)c1	x	x	0.0%[11.4 µM]
SMILES	GBA mod	PK Bst	Luciferase inh
O=c1c(-c2ccc(F)cc2)nc2cnc(N3CCNCC3)nc2n1-c1ccccc1	x	x	-1.7%[11.4 µM]
COc1ccc(NC(=O)N2CC3(CCN(S(=O)(=O)c4ccccc4)CC3)C2)cc1	x	x	-0.6%[11.4 µM]
C[C@H](O)[C@H](O)[C@@H]1CNc2nc(N)[nH]c(=O)c2N1	x	x	-1.0%
c1ccc(-c2nnc(-c3ccco3)o2)cc1	>76.9	i	-23.4%
CC(C)CNS(=O)(=O)c1ccc(CCC(=O)N2CCN(Cc3ccc4c(c3)OCO4)CC2)cc1	>76.9	2.83*	2.0%
Cc1ccc(-c2nnc(SCC(=O)Nc3ccccc3F)o2)cc1	x	x	-2.7%
Cc1cc(NC(=O)Nc2cccc(C(F)(F)F)c2)no1	x	>57	-1.4%
COc1ccc(C(=O)N2CCC3(CC2)CN(CC(C)C)C3)cc1	x	x	0.1%[11.4 µM]
CC(=O)O[C@H]1C(=O)[C@]2(C)[C@H]([C@H](OC(=O)c3ccccc3)[C@@]3(O)C[C@H](OC(=O)[C@@H](O)[C@@H](NC(=O)c4ccccc4)c4ccccc4)C(C)=C1C3(C)C)[C@]1(OC(C)=O)CO[C@@H]1C[C@@H]2O	x	x	-2.0%[11.4 µM]
Cc1cc(C(=O)NC2=NCCS2)cs1	>76.9	x	15.8µM*
Cc1cc(C)c2c(CN3CCN(C)CC3)cc(=O)oc2c1	i	>57	2.6%
Cn1cnc2cc(OC(=O)c3ccccc3)ccc21	>76.9	i	15.8µM*
c1ccc(CN2CCC(N3CCN(Cc4ccc5c(c4)OCO5)CC3)CC2)cc1	x	x	2.3%
NC(=O)c1cnn2c(C(F)(F)F)cc(-c3ccccc3)nc12	>76.9	11.3*	4.2%
O=C(O)c1cc(-c2cccs2)nc2cc3c(cc12)OCCO3	x	x	15.8µM*
Cn1c(=O)c(CCc2ccccc2)nc2cnc(N3CCOCC3)nc21	x	x	-0.8%[11.4 µM]
Cc1ccc(S(=O)(=O)c2c(C)nn(C(C)(C)C)c2OC(=O)c2ccco2)cc1	x	>57	-0.2%

Bioassay records (PubChem)
